# According to ChEMBL document CHEMBL3988442, “University of Dundee, Small-Polar-MMV Screening Library” (2021):
# Among all 48,000 compounds or so, about 13,000 (27%) showed an effect of 50% or more. This is one part of the list.
# Test system: Wolbachia pipientis
# Assay: Anti-Wolbachia Cell-Based Screen
# Format: functional
# Design: scale not given: in the data most compounds retested in dose-response had high values
# Conditions: 5 µM
row,SMILES,Percent Effect
1,CC(NC(=O)CCCC(=O)c1cccs1)c1nnc2n1CCC2 (stereo not given),92.19%
2,Cc1nc(COCc2cnc3n2CCN(C(=O)C2CC2)C3C)cs1 (stereo not given),-5.573%
3,COCCC(C)NC(=O)Nc1ccc(N2CCOC2=O)c(OC)c1 (stereo not given),-2.31%
4,CC1Cc2ccccc2N1Cc1occc1C(=O)O (stereo not given),-32.9%
5,COc1ccc2c(c1)CC(NC(=O)NCc1cccs1)CO2 (stereo not given),-5.09%
6,CCn1c(CN(C)C)nnc1C1CCN(Cc2ccc(C)s2)CC1,-25.38%
7,COCCN1CC(C(=O)NCc2cccnc2-n2cccn2)CC1=O (stereo not given),120.6%
8,CC(=O)Nc1ccc(F)c(S(=O)(=O)NC(C)(C)C)c1,-3.757%
9,Cc1cc(C(=O)NC(CC(C)C)C(=O)Nc2cc[nH]n2)c(C)o1 (stereo not given),2.286%
10,COC(=O)C(C)(C)NC(=O)c1scnc1Cl,4.833%
11,COc1ccc(C(C)N(C)Cc2c(C3CC3)[nH]c3ncccc23)cc1.Cl (stereo not given),91.7%
12,COCC(=O)N1CCC2(CC1)CC(CC(=O)NC1CC1)c1ccccc12 (stereo not given),-16.01%
13,COCCOc1ccc(NC(=O)N2CCOC(C(N)=O)C2)cc1F (stereo not given),100.1%
14,CCOc1ccc(NC(=O)Cc2cc(C)[nH]n2)cc1CO,-2.214%
15,CC(C)c1nc(N2CC[C@@H](N(C)CCc3ccccn3)[C@H](O)C2)no1,-7.34%
16,CC(=O)N1CCN(C(=O)CNc2c(C)cccc2OC(F)F)CC1,-9.064%
17,COc1ccc(Cl)cc1CN1CC(n2cccn2)C1,-1.811%
18,CCc1oc(C(=O)NCCNS(C)(=O)=O)cc1CN1CCCC1,20.77%
19,CC(C)[C@H](C)NC1CCN(c2ccc(-c3cscn3)cc2)CC1,-7.145%
20,CN(C)Cc1ccccc1CN(C)C(=O)c1ccoc1,83.07%
21,CC(C)C1CN(C(=O)c2cc(F)cc3[nH]cnc23)CCS1 (stereo not given),102.4%
22,CN(Cc1nc(-c2ccccc2)no1)C(=O)CNS(C)(=O)=O,-1.951%
23,Cc1nc(C)c(CNC(=O)NC2CC(C)(C)OC2(C)C)s1 (stereo not given),-7.711%
24,Cc1ncsc1CN1C[C@H]2CC[C@@H]1CN(Cc1ccccc1)C2,1.915%
25,CC(NS(N)(=O)=O)c1ccc(OCc2ccc(F)cc2)cc1 (stereo not given),111.6%
26,COc1ccc(S(=O)(=O)N2CCC(S(C)(=O)=O)CC2)cc1C,-19.61%
27,c1ccc(N2CCCC(c3nc(-c4cccnn4)no3)C2)nc1 (stereo not given),-11.75%
28,Cc1ccc(NC2CCN(C(=O)COC3CCCCC3)CC2)nn1,112.2%
29,CN(C)c1ccc(-c2cc(C(=O)O)cc(S(=O)(=O)NC3CC3)c2)cc1,-6.079%
30,O=C1NCCN1C1CCN(Cc2ccccn2)CC1,-4.193%
